From ChEMBL document CHEMBL3988442, “University of Dundee, Small-Polar-MMV Screening Library” (2021)
The campaign covered roughly 48,000 compounds. About 13,000 (27%) showed an effect of 50% or more. This is one part of the list.

Test system: Wolbachia pipientis
Assay: Anti-Wolbachia Cell-Based Screen
Type: functional
Design: scale not given: in the data most compounds retested in dose-response had high values
Settings: 5 µM

| Structure (SMILES) | Percent Effect [%] |
| --- | --- |
| Cc1cc(N2CCC3(CCC(=O)N(CCO)C3)CC2)nc(N(C)C)n1 | 21.48 |
| CCN(C(=O)c1cccc2c1OCO2)c1ccccc1 | -1.465 |
| O=c1[nH]c2c(c(=O)n1C1CCCCC1)CCC2NCCc1ccccc1 (stereo unspecified) | 24.49 |
| CC(NC(=O)Nc1ccncc1)c1ccc2c(c1)CC(=O)N2 (stereo unspecified) | 6.994 |
| CN1CCOC(C(=O)N2CCCC(C)(C)CC2)C1 (stereo unspecified) | -5.11 |
| COc1ccc(-c2noc(Cn3cc(C)cn3)n2)c(OC)c1OC | -1.893 |
| CC(C)C1CN(S(=O)(=O)N2CCCC2)CCCN1Cc1ccc(F)cc1 (stereo unspecified) | -9.548 |
| CN(C)CCCC(=O)N1C[C@H]2CC[C@@H]1CN(Cc1ccccc1)C2 | -3.863 |
| Cc1ccccc1SC1CCN(C(=O)[C@@H]2C[C@@H](N)CN2)CC1 | -21.68 |
| Cc1cnc(CN(Cc2ccc(C#N)cc2F)C2CCN(C)C2)o1 (stereo unspecified) | 0.7186 |
| CCn1cnnc1C1CCCN(C(=O)COc2ccc(Cl)cc2)C1 (stereo unspecified) | 6.691 |
| CN1CC(=O)N(c2cccc(F)c2)CC12CCN(Cc1ccncc1)C2.O=C(O)C(F)(F)F.O=C(O)C(F)(F)F (stereo unspecified) | -24.86 |
| CC(C(=O)N1CCCC1)N1CCC(c2nccn2Cc2cscn2)CC1 (stereo unspecified) | 9.079 |
| CSCCN1CCC(NC(=O)OC(C)(C)C)CC1 | -0.645 |
| COc1ccc(CCNC(=O)NCC(O)c2cccc(F)c2)cc1 (stereo unspecified) | 127.5 |
| Cc1noc(CN2CCC(c3ccnn3CCO)CC2)n1 | -5.622 |
| Cn1ccnc1CN1CCC2(COCCN(Cc3ccsc3)C2)C1 (stereo unspecified) | 14.38 |
| CN1[C@H](CN2CCCC2)C[C@@H]2CN(C(=O)c3cnccn3)CC[C@@H]21 | 120.7 |
| Cc1nc(N2CCC3(CCCN(CCO)C3=O)C2)c2sccc2n1 (stereo unspecified) | -11.1 |
| O=C(CN1CCCCC1Cn1cccn1)NC1CCN(C2CC2)CC1 (stereo unspecified) | -1.641 |
| COc1ccccc1N1CCC(CNS(=O)(=O)c2cccs2)C1 (stereo unspecified) | -9.312 |
| Cc1cnccc1N1CCN(c2nccc(CCC(F)(F)F)n2)CC1 | 13.49 |
| O=C(O)C(F)(F)F.O=C(c1ccco1)N1C[C@@H]2CCN(c3cccnc3)C[C@@H]2C1 | 15.12 |
| Cc1nn(C)c(C)c1C1CCCN1C(=O)CCCNc1ncccn1 (stereo unspecified) | 79.99 |
| Cc1nccn1-c1ccc(=O)n(CCNC(=O)c2ccncc2)n1 | 97.47 |
| CC(C)n1cnc2c(N3CCCC3)nc(C3CCNCC3)cc21.Cl.Cl | -3.823 |

| Structure (SMILES) | Percent Effect [%] |
| --- | --- |
| CC(C)N1CCOC(CC(=O)N2CC(c3ccncc3)C2)C1 (stereo unspecified) | 103.1 |
| CS(=O)(=O)NCC1CCCN(C(=O)Nc2ccccc2F)C1 (stereo unspecified) | 119.4 |
| Cc1cccc(S(=O)(=O)N2C[C@H]3C[C@H](C(=O)NCC4CC4)[C@@H](C2)O3)c1 | -9.673 |
| CCC(=O)N1CCN(C)C(=O)C(Cc2ccccc2-c2cccs2)C1 (stereo unspecified) | 157.1 |
| CS(=O)(=O)NCc1cccc(COC2CCCCC2)c1 | 112.9 |
| COCCCC1CCCN(C(=O)CCc2csc(N)n2)C1 (stereo unspecified) | 18.03 |
| Cc1noc(CN2CCN(C(C)C(=O)NCc3cccs3)CC2)n1 (stereo unspecified) | 10.97 |
| CCCc1n[nH]c(C2CN(C(=O)c3ccc(C)[nH]c3=O)CCO2)n1 (stereo unspecified) | 101.9 |
| CCc1ncc(CN(C)C2CCN(C(C)C)CC2)cn1.O=C(O)CC(O)(CC(=O)O)C(=O)O | 161.6 |
| CCC(C)C(=O)NCc1ccn(-c2ccc(F)cc2)n1 (stereo unspecified) | -3.834 |
| Nc1nccc(NCc2cc3n(n2)CCCN(C(=O)C2CCC2)C3)n1 | -4.748 |
| COc1ccc(F)c(CN2CCCC(O)(CNCC(C)(C)C)C2=O)c1 (stereo unspecified) | 1.776 |
| Cc1cccn2c(=O)cc(CN3CCCCC3Cn3cncn3)nc12 (stereo unspecified) | -0.6189 |
| CCS(=O)(=O)N1Cc2[nH]nc(COCc3cccnc3)c2C1.O=C(O)C(F)(F)F | 98.27 |
| Cc1cc(-c2ccc(=O)n(CCNC(=O)C3CC3)n2)c(C)o1 | 72.81 |
| CCS(=O)(=O)N1CCc2ncnc(OC)c2CC1 | 0.7096 |
| O=C(O)C(F)(F)F.O=C(c1ncccn1)N1CC[C@H]2OCC[C@@]2(COc2ccccn2)C1 | -10.25 |
| Cc1cc(NC(=O)Cn2cnc(-c3cccs3)cc2=O)sn1 | 24.65 |
| O=C(NCc1ccc(Cl)cc1Cl)NCC1(O)CCSC1 (stereo unspecified) | -14.06 |
| CC(C)CC1(C(=O)NCCc2nncn2C2CC2)CCC1 | -4.64 |
| CN(C)c1cc2c(nn1)CCN(C(=O)C1Cc3ccccc3S1)C2 (stereo unspecified) | -0.2262 |
| CC(C)Cc1ccc(C(=O)Cn2cnnc2[S+](C)[O-])cc1 (stereo unspecified) | 22.36 |
| CCC(CNC(=O)c1cncc(Br)c1)N1CCc2ccccc2C1 (stereo unspecified) | 4.86 |
| COc1ccc(OCC(=O)NS(=O)(=O)c2ccc(Br)s2)cc1 | 71.28 |
| Nc1ncc(-c2ccc(Cl)cc2)c(C2CCCNC2)n1 (stereo unspecified) | 110.4 |
| Cc1nnc(N2CCCC(C(=O)c3cccc(Cl)c3)C2)o1 (stereo unspecified) | -20.06 |

| Structure (SMILES) | Percent Effect [%] |
| --- | --- |
| CN(C)c1ccc(CNC(=O)NCCc2cn3ccccc3n2)cn1 | 118.9 |
| CN(C)C(Cn1ccnc1-c1nccn1C)c1ccccc1Cl (stereo unspecified) | -33.34 |
| CC(=O)Nc1ccccc1Sc1nc(Br)nn1C | 114.6 |
| C[C@@H]1CN(Cc2c[nH]c(CC3CCCC3)n2)CC[C@]1(C)O | 8.823 |
| CC(C)C(C)NC(=O)Nc1ccc(CS(=O)(=O)C(C)C)cc1 (stereo unspecified) | 98.92 |
| O=C(NCC1CCOC1)c1csc(-c2ccccc2)n1 (stereo unspecified) | 102.2 |
| CN(CCS(C)(=O)=O)C1CCCN(Cc2noc(C3CC3)n2)C1 (stereo unspecified) | 107.2 |
| Oc1nnc(-c2cccs2)c2sc(N3CCCC3)nc12 | -2.433 |
| Cc1occc1C(=O)NC1CCN(C(=O)Nc2cccnc2)CC1 | 26.57 |
| Cn1ccnc1C(=O)N1CCCC1c1ccc(C(=O)N2CCOCC2)s1 (stereo unspecified) | -4.877 |
| COCC(=O)N1CCC2(CC1)CN(c1ncccn1)CCO2 | -1.945 |
| O=S(=O)(Nc1c(F)cccc1N1CCCC1)c1cncc(F)c1 | -6.105 |
| Cc1ccc(CN2CCCC3(CCCCN3S(C)(=O)=O)C2)s1.O=C(O)C(F)(F)F (stereo unspecified) | -28.3 |
| Cn1c(=O)c2sccc2n(Cc2ccccc2)c1=O | -1.761 |
| CC(C)NC(=O)NC[C@H]1OC[C@@H](NCc2ccc(S(C)(=O)=O)cc2)[C@@H]1O | 9.83 |
| O=C(CCCNCc1ccc(Cl)c2cccnc12)NC1CC1 | -3.748 |
| NC(=O)Cn1cc(NC(=O)N2CCCC2)cn1 | -13.27 |
| Cc1cn2c(CN(C)C(=O)c3cccnc3O)c(C)nc2s1 | 1.222 |
| CC(=O)N1CCN(CCNc2snc(Cl)c2C#N)CC1 | 4.799 |
| CC(O)(CNC(=O)c1cccnc1-n1cccn1)c1ccco1 (stereo unspecified) | 109 |
| Cn1cccc1C(=O)NCc1cn2c(n1)CN(Cc1cccnc1)CC2.O=C(O)C(F)(F)F.O=C(O)C(F)(F)F | -5.868 |
| Cc1n[nH]c(C)c1CCc1ccc(S(C)(=O)=O)cc1 | 1.11 |
| COc1cccc2c1N(CC(=O)Nc1ccc(Cl)cn1)CCC2 | 8.099 |
| CN(C)C(=O)CN(C)C(=O)c1cnc(Cc2ccc(F)cc2)s1 | -0.8881 |
| CCN(CC)CCNCC1CCOC(C)(C)C1 (stereo unspecified) | 101.9 |
| CN(CC(=O)Nc1nc2c(s1)CCCCCC2)C(=O)c1ccco1 | -14.29 |

| Structure (SMILES) | Percent Effect [%] |
| --- | --- |
| Cn1c2ccccc2c2ncn(CCN3CCOCC3)c(=O)c21 | 100.8 |
| CCC(=O)N1Cc2nnc(C3CCOCC3)n2C(Cc2c[nH]cn2)C1 (stereo unspecified) | -1.737 |
| O=C(Cc1ccon1)N(CCC(F)(F)F)C1CCCC1 | -15 |
| O=C(NCc1ccccc1CN1CCC(O)CC1)Nc1ccccn1 | -0.8138 |
| CS(=O)(=O)N1CC[C@H]2O[C@H](C(=O)NCCc3ccncc3)CC[C@H]21.O=C(O)C(F)(F)F | -5.225 |
| CN1CCc2[nH]nc(C(=O)N3CCCC4(CC3)CNC(=O)O4)c2C1 (stereo unspecified) | 1.077 |
| Cc1cc(C)c(C#N)c(NCCSc2nncn2C)n1 | 98.82 |
| Cc1cc(C)cc(C(C)NC(=O)c2ccc(CS(C)(=O)=O)o2)c1 (stereo unspecified) | -2.298 |
| Cc1nc2c(c(NCC(O)C(F)(F)F)n1)CCNCC2 (stereo unspecified) | -4.402 |
| COc1ccccc1CC(=O)NS(=O)(=O)c1ccc(C#N)cc1 | 90.41 |
| CCOCCN1C[C@H](c2cccc(OC)c2)[C@@H](N)C1 | -6.771 |
| Cc1cccc(C(C(=O)N(C)Cc2ccco2)N(C)C)c1 (stereo unspecified) | 9.844 |
| CC(=O)N1N=C(Cc2ccccc2)OC1C(=O)NCC(C)C (stereo unspecified) | 119.9 |
| CCNC(=O)C1(Cc2cc(-c3ccc(C)cc3)no2)CCCN(C)C1 (stereo unspecified) | 151.7 |
| CN(C)C(=O)C1CN(Cc2ccccn2)CCN(S(C)(=O)=O)C1 (stereo unspecified) | 88.48 |
| CC(=O)N1CCO[C@@H]2CN(S(=O)(=O)c3ccc(F)cc3)CC[C@@H]2C1 | 115.5 |
| COCCn1cc2c(n1)C(CNS(C)(=O)=O)OCC2 (stereo unspecified) | 95.37 |
| COc1ccc(CCC(=O)Nc2ccncc2C)cc1 | 3.309 |
| Cc1nn(-c2ccccc2)c(C)c1CNC1CCc2ncnn2C1 (stereo unspecified) | 1.377 |
| Cc1cc(CCC(=O)NCc2ncc[nH]2)ccc1Br | 105.6 |
| CCOCCn1nc(C2CCNCC2)n(Cc2ccccc2)c1=O | -5.43 |
| CN(C)c1cccc(CNC(=O)Nc2ccc3[nH]nnc3c2)n1 | 0.1018 |
| O=C1O[C@@H]2CN(CCc3ccccc3)C[C@@H]2N1CCCN1CCOCC1 | -3.811 |
